Screening data from PubChem.
Shiga inhibitor: A qHTS for Small Molecule Inhibitors of Shiga Toxin; Vero cells, Shiga toxin protein synthesis inhibition reporter; inhibition, % at 38.7 µM; actives 9.2% (n = 290,000); AID 2315, 2010; in the data active means inhibition mostly above about 28%, no sharp cut-off; inactive means mostly below about 43%; further: 0% is about no effect
AmpC no deterg: qHTS Inhibitors of AmpC Beta-Lactamase (assay without detergent); AID 485341, 2010; AmpC nitrocefin hydrolysis, absorbance 480 nm, 0.0001% Triton; Potency, µM (top dose mostly 57.1 µM), for the others: at the highest dose activity change, negative = inhibition, hits mostly inhibitors; actives 0.52% (n = 330,000); P00811;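 further: potency means the concentration at half of the fitted maximal effect; plate controls were no compound for no effect and no enzyme for full effect; nearly all actives have a fitted effect of over 20% in size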
Target sequence (P00811 whole entry, looked up): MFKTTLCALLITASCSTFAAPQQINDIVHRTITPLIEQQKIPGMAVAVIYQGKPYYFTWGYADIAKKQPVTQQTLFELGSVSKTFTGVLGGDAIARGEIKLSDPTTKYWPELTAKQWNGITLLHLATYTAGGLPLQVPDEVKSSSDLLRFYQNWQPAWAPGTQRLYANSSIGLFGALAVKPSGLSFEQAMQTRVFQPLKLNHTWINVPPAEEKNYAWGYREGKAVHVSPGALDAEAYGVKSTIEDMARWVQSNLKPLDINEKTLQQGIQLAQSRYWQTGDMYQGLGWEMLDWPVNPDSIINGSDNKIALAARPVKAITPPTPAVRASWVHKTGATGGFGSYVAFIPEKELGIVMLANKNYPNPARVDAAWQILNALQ
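AmpC (5.3 nM in the dispensed reagent) in 20 mM phosphate pH 7.0 with 0.01% (detergent screen) or 0.0001% Triton X-100 was preincubated with compounds for 15 min at room temperature. Nitrocefin was then added from an 800 uM solution, and hydrolysis was followed at 480 nm.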
AMA1-RON2 inh: qHTS for Inhibitors of AMA1-RON; Towards Development of Antimalarial Drug Lead: Primary Screen; Plasmodium falciparum AMA1 (3D7) - RON2 peptide interaction; actives 0.2% (n = 360,000); Potency, µM (top dose mostly 58.2 µM), for inactives: top-dose activity change, negative = inhibition, most hits filed as inhibitors; AlphaScreen AMA1-biotinylated RON2 peptide binding;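 further: potency means the concentration at half of the fitted maximal effect; 0% = vehicle wells and -100% = peptide control; nearly all actives have a fitted effect of over 45% in size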
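AMA1 (3D7) with his tag at 25 nM final met compounds first, then biotinylated RON2 peptide at 25 nM; detection used donor plus acceptor beads, 10 µg/mL apiece, read by AlphaScreen after 30 min at room temperature.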
SARS PLP yeast: qHTS of Yeast-based Assay for SARS-CoV PLP | S. cerevisiae expressing SARS-CoV PLpro, growth rescue | Potency, µM (highest dose often 32.9 µM), without a hit: top-dose activity, positive = growth rescue, actives largely listed as activators | actives 0.19% (n = 330,000); calls by dose curve; further: potency means the concentration at half of the fitted maximal effect; 0% is about no effect; nearly all actives have a fitted effect of over 55% in size
Cycloheximide cs: Cycloheximide Counterscreen for Small Molecule Inhibitors of Shiga Toxin. AID 2314, 2010. cell reporter, cycloheximide protein synthesis inhibition counterscreen. max response, %. actives 12% (n = 300,000); in the data active means max response mostly above about 13%, no sharp cut-off; inactive means mostly below about 14%; further: read at 38.3 µM for the half of the compounds with a filed dose; 0% is about no effect
AmpC inh detg: qHTS Inhibitors of AmpC Beta-Lactamase (assay with detergent); AID 485294, 2010; Potency, µM (series often up to 114 µM), without a hit: at the highest dose activity change, negative = inhibition, most hits filed as inhibitors; actives 0.041% (n = 370,000); AmpC hydrolysis of nitrocefin, absorbance 480 nm, 0.01% Triton; P00811;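 further: potency means the concentration at half of the fitted maximal effect; 0% = no-compound wells and -100% = no-enzyme wells; nearly all actives have a fitted effect of over 25% in size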
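AmpC (5.3 nM in the dispensed reagent) in 20 mM phosphate pH 7.0 with 0.01% (detergent screen) or 0.0001% Triton X-100 was preincubated with compounds for 15 min at room temperature. Nitrocefin was then added from an 800 uM solution, and hydrolysis was followed at 480 nm.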
Numbers without * were called inactive; ? = inconclusive; . = no result given; [ ] = remark or other dose. This is one part of a sample in which hits are shown more often than they occur. Unless noted, the call rests on the fitted dose curve; in most records, active means well fitted curve in the direction sought with a large enough effect; inconclusive means small, poorly fitted or top-dose-only effect, or another doubt; inactive means no such curve, though single readings can be large; an effect the other way counts as inactive or inconclusive.

SMILES	Shiga inhibitor	AmpC no deterg	AMA1-RON2 inh	SARS PLP yeast	Cycloheximide cs	AmpC inh detg
CCN(CC)c1nc(Oc2ccc(C(=O)NN)cc2)nc(Oc2ccc(C(=O)NN)cc2)n1	-18	72%	4%	-1%	-3	0%
O=C1/C(=C/c2ccc(Br)cc2)Oc2cc(O)ccc21	61*	-26%	-5%	-10%	29*	-7%
Cc1cc(NC(=O)Nc2ccc(Cl)c(Cl)c2)no1	.	.	-2%	.	.	.
CSc1nsc(SCc2ccc(Cl)cc2)n1	14	-16%	76%	3%	14	?
O=C1c2ccccc2NC(c2ccccc2Cl)N1N=C1CCCCCC1 (configuration not stated)	89*	-53%	-18%	-15%	37*	-11%
Cc1nc(NC(=O)c2cccnc2)ccc1Br	57*	-16%	0%	-3%	32*	-9%
Cc1ccc(CCNC(=O)c2cc(-c3ccc(Cl)cc3)n[nH]2)cc1	.	.	.	.	.	10%
COc1ccc(NC(=O)NCCc2cccc(Cl)c2)cc1OC	39	-21%	-13%	-2%	34*	-12%
CC(=O)N/C(=C\c1ccccc1)C(=O)NCc1ccc2c(c1)OCO2	-5	-15%	1%	1%	-3	-2%
CCCn1c(C)cc(C(=O)CSc2nc3ccccc3c(=O)n2Cc2ccco2)c1C	57*	-23%	?	13%	49*	?
CCCCSc1cnn(-c2ccccc2)c(=O)c1SCCCC	-1	-44%	23%	-27%	-3	-5%
CCOC(=O)Nc1nnc(CCc2ccccc2)s1	-2	-29%	7%	3%	-4	-15%
O=C(Nc1ccc(NC(=O)c2cccs2)cc1)c1ccc(Cl)cc1	.	.	.	.	.	15%
C/C(=N\Nc1cc(C)nc(-c2ccccc2)n1)c1cccc([N+](=O)[O-])c1	1	-14%	-17%	-1%	5	10%
CNS(=O)(=O)c1cc(O)c2c(S(=O)(=O)NC)cccc2c1	-21	-20%	2%	7%	-6	-2%
CCOCC(=O)Nc1nc2ccc(C)cc2s1	85*	-18%	-9%	?	43*	?
COC(=O)C(C(=O)OC)c1ccc(-n2cccc2)cc1	11	3%	-4%	-1%	6	-13%
Cc1ccc(C(=O)Nc2ccc(Cc3ccncc3)cc2)cc1[N+](=O)[O-]	-18	-40%	-16%	-11%	0	4%
O=C(Nc1ccncc1)C1CCCN(S(=O)(=O)c2cccc3cccnc23)C1 (configuration not stated)	-10	45µM*	0%	-4%	-3	?
CCOc1ccc(CNC(=O)C2CCCN(S(=O)(=O)N3CCC(C)CC3)C2)cc1OC (configuration not stated)	.	.	-5%	.	.	.
Nc1ccc2nn(-c3ccc(F)cc3)nc2c1	95*	-29%	2%	1%	58*	-2%
O=C(c1ccncc1)N1N=C2CCCCCC2C1(O)C(F)(F)F (configuration not stated)	38	31%	10%	0%	7	1%
O=C(NCc1ccccc1)C1=C[C@H](c2csc3ccccc23)C[C@H](OCCCCO)O1	14	-9%	-4%	-4%	8	7%
COc1cc(/C=N/NC(=O)c2sc(N)c(C#N)c2C)cc(Br)c1O	-1	-41%	0%	-2%	-3	?
O=C(O)C1CCC(C(=O)O)SS1 (configuration not stated)	.	.	-3%	.	.	.
SMILES	Shiga inhibitor	AmpC no deterg	AMA1-RON2 inh	SARS PLP yeast	Cycloheximide cs	AmpC inh detg
CC1=CC(C)(C)[N+](C)(C)c2ccc(C)cc21	10	-16%	-4%	0%	-3	?
COc1cccc2sc(Nc3nnc(-c4cccs4)o3)nc12	74*	45%	24%	-15%	21*	-15%
Cc1c(C(=O)N2CCC(C)CC2)sc2ncnc(N3CCN(c4ccccc4)CC3)c12	15	-13%	-2%	3%	11	-13%
Cc1ccc(OCC(=O)N/N=C/c2cccnc2)cc1	-3	-24%	-5%	-3%	5	?
O=C(O)c1cc(O)c2c(c1)[C@H]([C@H]1c3cc(C(=O)O)cc(O)c3C(=O)c3c(O[C@@H]4O[C@H](CO)[C@@H](O)[C@H](O)[C@H]4O)cccc31)c1cccc(OC3O[C@H](CO)[C@@H](O)[C@H](O)[C@H]3O)c1C2=O (some centres not stated)	.	1µM*	0.89µM*	.	.	4%
CC(C(=O)Nc1nccs1)N1C(=O)c2ccccc2S1(=O)=O (configuration not stated)	.	-11%	42%	1%	.	-18%
COC(=O)C1CCN(c2cc(=O)n(-c3ccc(OC)cc3)c(=O)[nH]2)CC1	-6	-9%	-5%	1%	-2	?
C=CCn1c(C)cc(C(=O)CSc2nnc(NCc3ccccc3)s2)c1C	57	-15%	-28%	-15%	46*	-1%
CCOc1ccccc1NC(=O)C1CCCN(S(=O)(=O)c2cccc3cccnc23)C1 (configuration not stated)	2	5.6µM*	1%	4%	-1	-4%
Cc1cccc2cc(C3CC(c4ccco4)=NN3S(=O)(=O)c3ccccc3)c(Cl)nc12 (configuration not stated)	86*	-15%	-7%	6%	36*	-3%
COc1ccc(/C=C/C(=O)Nc2ccc3c(c2)CCC3)cc1OC	9	33%	-1%	-41%	13	?
Cc1ccc(NCCC(=O)c2cccc([N+](=O)[O-])c2)cc1	19*	-21%	?	-29%	29*	?
COc1ccc(NC(=O)c2ccc3c(c2)C(=O)N(Cc2cccnc2)C3=O)cc1	-4	-13%	-3%	-2%	-3	?
COc1ccc(OCC(=O)O/N=C(\N)Cc2cccs2)cc1	64*	-22%	-19%	-5%	22*	-3%
CC1CCN(C(=O)Cn2cc(SCC(=O)Nc3ccccc3C(F)(F)F)c3ccccc32)CC1	.	.	.	.	.	0%
Cc1cccc(CS(=O)(=O)Cc2ccc(C(=O)NC(C)c3ccccc3)o2)c1 (configuration not stated)	8	2%	13%	0%	3	-4%
O=C(NCc1cccs1)c1nc2ncccn2n1	-5	.	4%	.	-3	-8%
Cc1cc2oc(=O)cc(CSc3nnc(-c4cccs4)o3)c2cc1C(C)C	4	-27%	-15%	-9%	11*	4%
CCN1CCN(CCCNC(=O)c2ccc3nc(Cc4ccccc4)oc3c2)CC1	.	.	.	.	.	24%
Nc1ccc(OCCc2ccccc2)cc1	29*	-16%	-10%	3%	31*	?
Cc1ccnc2nc(C(=O)OCC(=O)NCc3cccc(Cl)c3)nn12	.	-7%	-3%	2%	.	7%
CC1CCCN(C(=O)COc2ccc(-c3ccccc3)cc2)C1 (configuration not stated)	40*	46%	-15%	-4%	17	-1%
COc1ccc(Nc2nnc(Cc3ccncc3)c3ccccc23)c(OC)c1	13	0%	6%	1%	10	-4%
CC(C)CC1NC(=O)c2ccc(Cl)cc2-n2c1nc1ccc(F)cc1c2=O (configuration not stated)	.	-27%	.	-6%	.	.
